Assay [1] addresses Progesterone receptor (Homo sapiens) (UniProt P06401). As to the kind of experiment: qHTS assay to identify small molecule agonists of the progesterone receptor (PR) signaling pathway (AID 1346784; calls by dose curve; further: nearly all actives have a fitted effect of over 30% in size). Summed up:
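PR-UAS-bla HEK 293T cells (beta-lactamase reporter under UAS) in 2% charcoal-stripped FBS, dosed with 23 nL compound after 6 hr, incubated 16hr at 37C. LiveBLAzer B/G FRET substrate added, fluorescence read after 2 hours.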

Assay [2] shares this target. Put plainly: qHTS assay to identify small molecule antagonists of the progesterone receptor (PR) signaling pathway (AID 1346795; active means well fitted inhibition curve with a large enough effect in the signal ratio in the repeat runs, not every such curve was filed as active; the % refers to the signal ratio; further: potency means the concentration at half of the fitted maximal effect). Summed up: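 PR-UAS-bla HEK293T cells with beta-lactamase reporter under UAS control, in 2% charcoal-stripped FBS, treated with compounds plus 1 nM promegestone (R5020, final) for 16 hr at 37C. Read-out: FRET beta-lactamase substrate fluorescence after 2 hr at room temperature.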

The nature of assay [3]: qHTS assay to identify small molecule antagonists of the progesterone receptor (PR) signaling pathway - cell viability counter screen (AID 1346798). Further: series mostly up to about 92 µM; nearly all actives have a fitted effect of over 50% in size. A digest of the protocol: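 PR-UAS-bla HEK293T cells, 3,000/well in 2% charcoal-stripped FBS medium, dosed with compounds plus R5020 agonist and incubated 16 h at 37C. Viability then measured in the same wells by CellTiter-Glo luminescence after 30 min at RT.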

A short description of assay [4]: qHTS assay to identify small molecule agonists of the progesterone receptor (PR) signaling pathway - cell viability counter screen (AID 1346799; calls by dose curve; further: nearly all actives have a fitted effect of over 45% in size). Summed up:
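Counter screen in the PR-UAS-bla HEK293T wells (2% charcoal-stripped FBS, 16 h compound exposure at 37 C) after the bla read. CellTiter-Glo added, 30 min at room temperature, luminescence read as cell viability.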

Assay [5] is described as follows: qHTS assay to identify small molecule antagonists of the TGF-beta/Smad signaling pathway - cell viability counter screen (AID 1346824). Further: nearly all actives have a fitted effect of over 50% in size. A digest of the protocol:
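Cytotoxicity counter-screen run in the same wells as the beta-lactamase Smad reporter read: CellTiter-Glo luminescence after 30 min at room temperature. HEK 293T SBE-bla cells had 5 hr compound exposure at 37 C with TGF-beta1 (0.25 ng/mL stock).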

Assay [6] is described as follows: qHTS assay to identify small molecule agonists of the TGF-beta/Smad signaling pathway (AID 1346859; active means well fitted activation curve with a large enough effect in the signal ratio in the repeat runs, not every such curve was filed as active; the % refers to the signal ratio; further: series mostly up to about 77 µM). Summed up:
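SBE-bla HEK293T cells plated overnight, then compound exposure for 5 h at 37 C. Beta-lactamase reporter read with LiveBLAzer B/G FRET substrate after 2 h at room temperature, fluorescence at 405 nm excitation, 460/530 nm emission.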

For assay [7], the target named is Thyrotropin-releasing hormone receptor (Homo sapiens) (UniProt P34981). Put plainly: qHTS assay to identify small molecule antagonists of the thyrotropin-releasing hormone receptor (TRHR) signaling pathway (AID 1346877; active means well fitted inhibition curve with a large enough effect in the repeat runs, not every such curve was filed as active; further: series mostly up to about 51 µM). Summed up: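 Screening used HEK293 cells engineered with TRHR, with a brief 5 min room-temperature compound exposure preceding addition of TRH to 1 nM. The read-out was kinetic calcium-dye fluorescence, concentration-response from 15 doses in triplicate.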

Assay [8] has the same target. Put plainly: qHTS assay to identify small molecule agonists of the thyrotropin-releasing hormone receptor (TRHR) signaling pathway (AID 1346891; calls by dose curve; further: series mostly up to about 58 µM). A digest of the protocol:
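HEK293 cells expressing TRHR plated 18 h at 37 C/5% CO2, calcium dye-loaded 2 h at 37 C, then compound added (agonist mode); kinetic calcium fluorescence read 3 min at 1 s intervals; 15 concentrations in triplicate.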

The nature of assay [9]: Human pregnane X receptor (PXR) small molecule agonists, qHTS cell viability counter screen (AID 1346977). Further: nearly all actives have a fitted effect of over 50% in size. A digest of the protocol: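 PXR-Luc HepG2 cells (2,000/well, 5% charcoal-stripped FBS) preincubated 5 hr, then exposed to compounds 24 hr at 37 C. Viability read in the same wells by CellTiter-Fluor fluorescence, reagent added at 23 hr, 1 hr incubation.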
A short description of assay [10]: qHTS assay to identify small molecule agonists of the TGF-beta/Smad signaling pathway - cell viability counter screen (AID 1346829). Further: top concentration of the series differs between compounds; nearly all actives have a fitted effect of over 45% in size. A digest of the protocol: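 After overnight seating at 37 C and 5% CO2, reporter cells got compounds for 5 hr and FRET substrate for 2 hr; cell viability then came from CellTiter-Glo luminescence.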

SMILES strings stand for the structures. A number with no mark means an inactive call. Inconclusive results are not listed. Active and inactive are the calls of the source. Unless noted, the call rests on the fitted dose curve; in most records, active means well fitted curve in the direction sought with a large enough effect in the repeat runs; inconclusive means weak or mixed curves; inactive means no such curve, though single readings can be large; an effect the other way counts as inactive or inconclusive.

This is an account of results in PubChem BioAssay (Tox21).
On the % scale 0 is the no-effect control and ±100 the full control effect.

Thyrotropin-releasing hormone receptor (Homo sapiens), sequence (P34981 whole entry, looked up): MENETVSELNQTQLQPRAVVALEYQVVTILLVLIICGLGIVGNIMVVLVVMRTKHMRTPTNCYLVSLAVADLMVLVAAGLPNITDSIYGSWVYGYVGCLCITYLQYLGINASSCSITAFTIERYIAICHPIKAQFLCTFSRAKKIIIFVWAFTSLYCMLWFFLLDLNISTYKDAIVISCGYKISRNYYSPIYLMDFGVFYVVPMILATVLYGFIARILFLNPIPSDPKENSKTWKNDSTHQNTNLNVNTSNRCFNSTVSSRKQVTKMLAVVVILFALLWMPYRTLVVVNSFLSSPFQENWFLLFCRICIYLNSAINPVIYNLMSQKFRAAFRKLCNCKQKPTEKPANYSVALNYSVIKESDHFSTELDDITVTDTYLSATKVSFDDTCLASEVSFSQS
Progesterone receptor (Homo sapiens), sequence (P06401 whole entry, looked up): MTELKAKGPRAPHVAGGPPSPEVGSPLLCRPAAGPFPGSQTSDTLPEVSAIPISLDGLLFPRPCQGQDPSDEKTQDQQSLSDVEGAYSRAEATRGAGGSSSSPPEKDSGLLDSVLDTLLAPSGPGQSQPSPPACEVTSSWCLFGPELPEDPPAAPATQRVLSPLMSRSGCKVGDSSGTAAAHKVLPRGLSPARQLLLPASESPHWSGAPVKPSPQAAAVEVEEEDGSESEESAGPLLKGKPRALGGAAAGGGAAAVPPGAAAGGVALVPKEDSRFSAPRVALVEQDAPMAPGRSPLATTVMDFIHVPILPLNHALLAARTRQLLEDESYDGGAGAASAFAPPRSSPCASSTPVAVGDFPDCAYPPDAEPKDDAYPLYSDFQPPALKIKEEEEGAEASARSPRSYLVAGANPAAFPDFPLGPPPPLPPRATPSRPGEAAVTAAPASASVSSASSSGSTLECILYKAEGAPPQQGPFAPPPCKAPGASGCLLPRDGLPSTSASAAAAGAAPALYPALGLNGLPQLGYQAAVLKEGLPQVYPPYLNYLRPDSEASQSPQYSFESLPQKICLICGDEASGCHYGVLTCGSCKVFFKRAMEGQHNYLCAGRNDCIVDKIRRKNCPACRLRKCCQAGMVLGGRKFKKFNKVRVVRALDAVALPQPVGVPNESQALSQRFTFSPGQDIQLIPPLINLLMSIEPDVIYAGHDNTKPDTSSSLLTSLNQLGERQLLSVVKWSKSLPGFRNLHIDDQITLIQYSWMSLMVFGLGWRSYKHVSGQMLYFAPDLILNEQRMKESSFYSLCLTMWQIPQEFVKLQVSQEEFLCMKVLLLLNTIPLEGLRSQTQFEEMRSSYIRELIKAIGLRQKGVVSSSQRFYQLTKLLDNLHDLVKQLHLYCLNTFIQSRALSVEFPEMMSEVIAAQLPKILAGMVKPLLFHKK

For the compound `COc1cc(Cl)ccc1Cl`, the Potency result in assay [1], in assay [2], in assay [3], in assay [4], in [8] and in assay [9] was “inactive” each time. For the same compound, the call in assay [5], in [6] and in assay [7] was inactive.
On to `CNCCC(Oc1ccccc1OC)c1ccccc1` (configuration not stated), for which the Potency result in assay [1], in assay [2], in [3] and in assay [8] was “inactive” throughout. The call in [5], in assay [10], in [6] and in [7] was inactive.
For `O=C(Cl)c1cccc([N+](=O)[O-])c1`, the Potency entry in assay [1], in assay [2], in assay [3], in assay [4] and in assay [9] was “inactive” each time. For the same compound, the call in [5] and in assay [6] was inactive.
For the compound `COc1cc(N)c(Cl)cc1C(=O)NC1CCN(Cc2ccccc2)CC1`, the Potency result in assay [1], in assay [2], in [3] and in assay [8] was “inactive” throughout. For the same compound, the call in [5], in [10], in [6] and in assay [7] was inactive.
`Cc1c(C(=O)NCCO)[n+](=O)c2ccccc2n1[O-]`: the Potency entry in [1], in assay [2], in [3], in assay [4], in [8] and in assay [9] was “inactive” in each case. Besides, the result in [5], in assay [6] and in assay [7] was inactive.
As for `CC(=O)Nc1ccc(C)c(Cl)c1`, the Potency entry in [1], in assay [2], in assay [3], in assay [4], in [8] and in assay [9] was “inactive” each time. Also, the outcome in [5], in [6] and in assay [7] was inactive.
Turning to `NC(=O)Cc1cccc(C(=O)c2ccccc2)c1N`, the Potency result in assay [1], in assay [2] and in assay [3] was “inactive” each time. Further, the call in [5], in assay [10] and in assay [6] was inactive.
On to `CCCCNc1cc(C(=O)O)cc(S(N)(=O)=O)c1Oc1ccccc1`, for which the Potency result in assay [1], in assay [2], in [3] and in assay [8] was “inactive” in each case. The compound was classed as inactive in [5], in [10], in [6] and in assay [7].
For the compound `CC(C)C1=CC2=CC[C@@H]3[C@](C)(CCC[C@@]3(C)C(=O)O)[C@H]2CC1`, the Potency result in [1], in assay [2], in assay [3], in assay [4], in [8] and in assay [9] was “inactive” in each case. The call in [5], in assay [6] and in assay [7] was inactive.
For the compound `O=c1oc2c(O)c(O)cc3c(=O)oc4c(O)c(O)cc1c4c23`, the activation in assay [1] was -0.0631% [at 19 µM]; in [6] it was 5.13% [at 15.8 µM]; in assay [8] it was 0.184% [at 11.8 µM]. For the same compound, in assay [2], the activity change, negative = inhibition was 7.58% [at 18.9 µM]. Further, the Potency result in [3] is “inactive”. The activity change, negative = cytotoxicity in assay [4] was -1.25% [at 19 µM]; in [9] it was 4.42% [at 19 µM]. Besides, the viability change, negative = cytotoxic in [5] was -7.88% [at 15.8 µM]. For the same compound, in assay [7], the activity, negative = inhibition was 1.88% [at 10.5 µM].
In the case of `CCC/C=C/CO`, the Potency result in assay [1], in [2], in [3], in [8] and in assay [9] was “inactive” each time. Further, the result in assay [5], in assay [10], in assay [6] and in assay [7] was inactive.
`CO[C@@]1(NC(=O)CSCC#N)C(=O)N2C(C(=O)O)=C(CSc3nnnn3C)CS[C@@H]21`: the Potency entry in [1], in [2], in assay [3], in assay [4] and in assay [8] was “inactive” throughout. Besides, the outcome in [5], in [6] and in assay [7] was inactive.
Turning to `COc1cc2c(cc1N)oc1ccccc12`, the Potency result in [1], in assay [3] and in assay [8] was “inactive” throughout. Also, in assay [2], the Potency is 44.2 µM (active). In addition, the compound was classed as inactive in [5], in assay [10], in [6] and in assay [7].
On to `CCCCN1C[C@H](O)[C@@H](O)[C@H](O)[C@H]1CO`, for which the Potency result in [1], in assay [2], in [3], in assay [4], in [8] and in assay [9] was “inactive” each time. The compound was classed as inactive in assay [5], in assay [6] and in [7].
In the case of `Cc1ccc(C=O)s1`, the Potency entry in assay [1], in assay [2], in assay [3], in assay [8] and in assay [9] was “inactive” in each case. Moreover, the outcome in assay [5], in assay [10], in assay [6] and in assay [7] was inactive.
Consider `COC(C)CCO` (configuration not stated), for which the Potency entry in assay [1], in assay [2], in assay [3], in assay [4], in assay [8] and in assay [9] was “inactive” in each case. In addition, the compound was classed as inactive in assay [5], in assay [6] and in assay [7].
As to `OCCN1CCN(CCO)CC1`, the Potency result in assay [1], in assay [2], in assay [3], in assay [4], in assay [8] and in assay [9] was “inactive” throughout. Also, the outcome in assay [10], in assay [6] and in assay [7] was inactive.
As to `CCOC(=O)C1CC(=O)C(=C(O)C2CC2)C(=O)C1` (configuration not stated), the Potency result in assay [1], in [2], in assay [3], in assay [8] and in [9] was “inactive” each time. In addition, the call in assay [5], in [10], in assay [6] and in assay [7] was inactive.
